Test results from PubChem BioAssay AID2551 (National Center for Advancing Translational Sciences (NCATS), 2010).
Values joined by “and” are separate entries in the source; they are usually repeats but may differ in a detail not shown here. Equal values may be shown once. Out of some 310,000 compounds screened, about 17,000 (5.5%) were called active. Roughly 11% stayed inconclusive and do not appear here. The call rests on the fitted dose curve; in most records, active means well fitted inhibition curve with a large enough effect; inconclusive means small, poorly fitted or top-dose-only effect, or effect the other way; inactive means no such curve, though single readings can be large or run the other way. Shown is part of a subset that was picked to be rich in actives. A call without a number means that no potency is given here. Some compounds were tested as several samples or in several runs, with calls that do not always agree.

Molecular target: Nuclear receptor ROR-gamma (Mus musculus) (UniProt P51450)
Experiment: qHTS for inhibitors of ROR gamma transcriptional activity; further: nearly all actives have a fitted effect of over 60% in size
Settings: Drosophila S2 Gal4-RORgamma UAS-luciferase reporter, 20 h; series mostly up to 53.6 µM
Outline: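 In this cell-based reporter format, copper sulfate (700 uM final) drives Gal4–ROR gamma fusion expression from a metallothionein promoter in Drosophila Schneider cells; compounds preincubated 1 hr, reporter read after 20 hr at ambient temperature.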
Potency means the concentration at half of the fitted maximal effect.

Sequence of Nuclear receptor ROR-gamma (Mus musculus) (P51450 whole entry, looked up): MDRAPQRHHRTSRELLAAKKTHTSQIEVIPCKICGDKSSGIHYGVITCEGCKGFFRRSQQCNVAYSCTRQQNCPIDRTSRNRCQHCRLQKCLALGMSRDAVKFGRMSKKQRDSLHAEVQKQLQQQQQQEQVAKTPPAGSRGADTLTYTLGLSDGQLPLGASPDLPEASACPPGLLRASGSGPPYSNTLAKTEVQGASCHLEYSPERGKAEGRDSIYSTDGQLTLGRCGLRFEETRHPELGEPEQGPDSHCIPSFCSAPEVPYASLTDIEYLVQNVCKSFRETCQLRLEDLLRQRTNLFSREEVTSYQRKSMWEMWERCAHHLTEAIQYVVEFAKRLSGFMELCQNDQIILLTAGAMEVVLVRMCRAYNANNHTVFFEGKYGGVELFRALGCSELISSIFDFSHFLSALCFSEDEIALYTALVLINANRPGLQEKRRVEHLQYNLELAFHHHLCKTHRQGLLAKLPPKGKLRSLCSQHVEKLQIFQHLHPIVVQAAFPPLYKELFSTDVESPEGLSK

Structure (SMILES) | Potency | activity change, negative = inhibition
O=C(CN(CC1CCCO1)C(=O)CNS(=O)(=O)c1ccc(Cl)cc1)NCc1ccccc1 (centres undefined) | inactive | –
COc1ccccc1N(CC(=O)Nc1ccccc1C(=O)N1CCCC1)S(C)(=O)=O | inactive | –
Cc1cccnc1NC(=O)c1cccc(S(=O)(=O)N2CCN(c3ccc(F)cc3)CC2)c1 | inactive | –
O=C(N/N=C/c1ccc(Br)o1)c1cncc(Br)c1 | 5.62 µM (active) | –
CCC(=O)c1ccc(OCC(=O)Nc2ccc3nc(C)sc3c2)cc1 | inactive | –
CC(=O)N1c2ccc(S(=O)(=O)N3CCCC(C(=O)Nc4ccc(C)cc4C)C3)cc2CC1C (centres undefined) | inactive | –
O=C(c1ccc(Cl)cc1)N1N=C(c2ccccn2)CC1(O)C(F)(F)F (centres undefined) | 1.41 µM (active) | –
Cc1cc(C)nc(Nc2ncn[nH]2)n1 | inactive | –
COC(=O)Nc1nc2ccc(Sc3ccccc3)cc2[nH]1 | inactive and 6.31 µM (active) | –
CCOc1ccc(NC(=O)c2nc(SCC)ncc2Cl)cc1 | inactive | –
Cc1cccc(NC(=O)C2CCCN(C(=O)NCc3ccccc3)C2)c1C (centres undefined) | inactive | –
Cc1ccc(-c2csc(NC3OC(=O)c4ccccc43)n2)cc1 (centres undefined) | inactive | –
CC1CN(C(=O)CCC(=O)NC2CCN(Cc3ccccc3)CC2)c2ccccc2O1 (centres undefined) | inactive | –
CCCc1cc(=O)[nH]c(SCC(=O)N2CCN(S(=O)(=O)c3ccc(C)cc3C)CC2)n1 | – | 4.85% [at 10 µM] (inactive)
C=CCn1c(COc2cccc3cccnc23)nnc1SCC(=O)OC | inactive | –
COc1ccc(CN(C)C(=O)c2cc(-c3ccc(C)cc3C)nc3ccccc23)c(OC)c1OC | inactive | –
CN1CCN(CCCCOc2cccc3ccccc23)CC1 | inactive | –
COc1cc(OC)cc(C(=O)Nc2ccc(S(=O)(=O)Nc3cc(C)on3)cc2)c1 | inactive | –
c1ccc(CN=C2Nc3ccccc3CS2)nc1 | 11.2 µM (active) | –
O=C(NC(Nc1nc2ccc([N+](=O)[O-])cc2s1)(C(F)(F)F)C(F)(F)F)c1ccccc1 | 6.31 µM (active) | –
COc1ccc(OC)c(NC(=S)N2CCc3ccccc3C2)c1 | 17.8 µM (active) | –
COc1cccc(CNC(=O)Cn2c(=O)oc3cc(S(=O)(=O)N4CCCCC4)ccc32)c1 | inactive | –
COC(=O)c1c(NC(=O)C(=O)N2CCCCC2)sc2c1CC(C)(C)OC2 | inactive | –
O=C(Cn1nc(C(=O)O)c2ccccc2c1=O)Nc1ccc(F)cc1 | inactive | –
C/C(=N/NC(=O)c1ccc(NC(=O)c2ccc(F)cc2)cc1)c1ccccc1 | inactive | –
FC(F)(F)c1nc2ccccc2nc1N/N=C/c1ccc(Cl)cc1 | 5.62 µM (active) | –
O=C(NCc1ccc2c(c1)OCO2)c1ccc2c(c1)C(=O)N(CC1CCCO1)C2=O (centres undefined) | inactive | –
Cc1c(CC(=O)NCC(=O)NCC(=O)O)c(=O)oc2cc3oc4c(c3cc12)CCCC4 | inactive | –
O=C(O)Cc1ccc(NC(=O)c2cccs2)cc1 | inactive | –
